These results are taken from PubChem BioAssay (EPA / NIEHS).

Results filed as inconclusive are left out. Calls of active or inactive are those of the source. How the source made its calls, unless noted: active means hit-call score of the fitted dose curve at least 0.9, where 1 is the maximum; inconclusive means response in the unintended direction; inactive means score below 0.9.

The nature of experiment [1]: ATG_TAL_CIS: Attagene CIS-FACTORIAL HepG2 Assay for human TAL Basal Promoter (AID 2282966; active means hit-call score of the fitted dose curve at least 0.9, where 1 is the maximum; inactive means score below 0.9;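 further: background control endpoint measuring basal TAL promoter reporter mRNA not a specific factor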). Conditions: HepG2 Attagene cis-factorial TAL promoter reporter; actives raise or lower the signal. An outline of the steps:
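Steps: transfect HepG2 with multiple reporter transcription units; dose 24 h; isolate RNA, reverse-transcribe, PCR-amplify, label with 6-FAM, digest with HpaI; resolve by capillary electrophoresis. Bidirectional fitting against DMSO baseline.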

Experiment [2] can be described thus: ATG_TGFb_CIS: Attagene CIS-FACTORIAL HepG2 Assay for human Transforming Growth Factor (TGF) (AID 2282967; active means hit-call score of the fitted dose curve at least 0.9, where 1 is the maximum; inactive means score below 0.9). The settings on record: HepG2 Attagene CIS TGFb reporter, mRNA transcription; actives raise or lower the signal. In a few lines: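 Liver HepG2 line, cis-factorial reporter panel, 24 h dosing. Quantitation: RT-PCR products labeled with 6-FAM, cut with HpaI, resolved by capillary electrophoresis; DMSO-referenced bidirectional analysis.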

Experiment [3] in a line: ATG_VDRE_CIS: Attagene CIS-FACTORIAL HepG2 Assay for human Vitamin D Receptor Element (VDRE) (AID 2282968; active means hit-call score of the fitted dose curve at least 0.9, where 1 is the maximum; inactive means score below 0.9). Conditions: HepG2 VDRE cis-reporter transcription, actives raise or lower the signal. In a few lines: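 Transiently transfected HepG2 cells carrying cis-regulated reporter transcription units were exposed for 24 h. Reporter mRNA was measured by RT-PCR with fluorescent labelling and capillary electrophoresis, and fitted in both directions against DMSO.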

For experiment [4], the target named is Nuclear receptor subfamily 1 group I member 3 (Homo sapiens) (UniProt Q14994). Briefly: ATG_CAR_TRANS: Attagene TRANS-FACTORIAL HepG2 Assay for human Constitutive Androstane Receptor (CAR) (AID 2282969).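 Further: activators raise reporter mRNA above DMSO so AC50 marks induction.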 Conditions: HepG2 Attagene TRANS-FACTORIAL CAR reporter. In a few lines:
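HepG2 cells transiently transfected with GAL4-UAS reporter units; TRANS format reads activity of exogenous chimeric NR-Gal4 protein. After 24 h dosing, reporter mRNA quantified by RT-PCR, 6-FAM labelling and capillary electrophoresis; gain of signal fitted against DMSO.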

Experiment [5] addresses X-box-binding protein 1 (Homo sapiens) (UniProt P17861). The experiment in a line: ATG_Xbp1_CIS: Attagene CIS-FACTORIAL HepG2 Assay for human X-box Binding Protein 1 (XBP1) (AID 2282972; active means hit-call score of the fitted dose curve at least 0.9, where 1 is the maximum; inactive means score below 0.9). Conditions: HepG2 XBP1 cis-element reporter, Attagene multiplex; actives raise or lower the signal. An outline of the steps:
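HepG2, transient MRTU transfection (cis-promoter driven), 24 h compound exposure. Total RNA → oligo(dT) RT → PCR → 6-FAM labeling → HpaI cut → CE. Bidirectional fit vs DMSO.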

The nature of experiment [6]: ATG_M_19_TRANS: Attagene TRANS-FACTORIAL HepG2 Assay for M19 Transcription Factor (Internal Marker) (AID 2282974). The settings on record: HepG2 Attagene TRANS-FACTORIAL M19 internal marker reporter. In a few lines:
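Measured here: internal-marker reporter transcript from HepG2 cells transfected with MRTUs, harvested at 24 h. cDNA PCR products were 6-FAM labelled by primer extension, cut with HpaI for 2 h at 37 C, and resolved by CE.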

Experiment [7] addresses Bile acid receptor (Homo sapiens) (UniProt Q96RI1). The experiment in a line: ATG_FXR_TRANS: Attagene TRANS-FACTORIAL HepG2 Assay for Farnesoid X Receptor (FXR) (AID 2282979).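 Further: hits raise reporter mRNA above DMSO so AC50 marks FXR activation.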 Conditions: HepG2 Attagene TRANS FXR-GAL4 reporter transcription. In a few lines: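 After 24 h chemical treatment of transfected HepG2 cells, GAL4-UAS reporter transcripts driven by an exogenous FXR-GAL4 fusion were measured by RT-PCR and capillary electrophoresis. Increases over DMSO were fitted.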

The target in experiment [8] is Hepatocyte nuclear factor 4-alpha (Homo sapiens) (UniProt P41235). Briefly: ATG_HNF4a_TRANS: Attagene TRANS-FACTORIAL HepG2 Assay for human Hepatocyte Nuclear Factor 4 alpha (HNF4a) (AID 2282982). The settings on record: HepG2 HNF4a transactivation reporter, mRNA readout. In a few lines:
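HepG2 cells transiently transfected with HNF4a-Gal4 chimera and GAL4-UAS reporter units, dosed for 24 h. Reporter mRNA measured by RT-PCR, fluorescent primer extension and capillary electrophoresis; gain-of-signal fitted relative to DMSO.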

The nature of experiment [9]: ATG_M_32_TRANS: Attagene TRANS-FACTORIAL HepG2 Assay for M32 Transcription Factor (Internal Marker) (AID 2282984).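 Further: transcript level of a background control reporter unit measured by RT-PCR and capillary electrophoresis.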 The settings on record: HepG2 Attagene TRANS M32 internal marker reporter. An outline of the steps: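 HepG2 cells transiently transfected with GAL4-UAS reporter units, dosed for 24 hours. Reporter mRNA quantified by RT-PCR, 6-FAM labelling, HpaI digestion and capillary electrophoresis; internal-marker signal fitted upward relative to DMSO.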

Experiment [10] has as its target Nuclear receptor subfamily 4 group A member 2 (Homo sapiens) (UniProt P43354). Briefly: ATG_NURR1_TRANS: Attagene TRANS-FACTORIAL HepG2 Assay for human Nuclear Receptor Related Protein 1 (NURR1) (AID 2282985). The settings on record: HepG2 Attagene TRANS reporter, mRNA readout. An outline of the steps:
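HepG2 cells transiently transfected with NURR1-Gal4 chimera and GAL4-UAS reporter units; after 24 hr compound exposure, reporter mRNA quantified by RT-PCR and capillary electrophoresis; gain of signal fitted against DMSO.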

The target of experiment [11] is Transcriptional activator Myb (Homo sapiens) (UniProt P10242). The experiment in a line: ATG_Myb_CIS: Attagene CIS-FACTORIAL HepG2 Assay for human Myeloblastosis (Myb) Proto-Oncogene Transcription Factor (AID 2282986; active means hit-call score of the fitted dose curve at least 0.9, where 1 is the maximum; inactive means score below 0.9). Conditions: HepG2 Attagene CIS-FACTORIAL Myb reporter transcription; actives raise or lower the signal. In a few lines: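 Fluorescence signals from capillary electrophoresis of RT-PCR-amplified reporter cDNA give the read-out. Cells: HepG2 transfected with multiple cis-regulated reporter units. Exposure lasts 24 hours; DMSO defines baseline for gain or loss of signal.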
Chain of Transcriptional activator Myb (Homo sapiens) (P10242 whole entry, looked up): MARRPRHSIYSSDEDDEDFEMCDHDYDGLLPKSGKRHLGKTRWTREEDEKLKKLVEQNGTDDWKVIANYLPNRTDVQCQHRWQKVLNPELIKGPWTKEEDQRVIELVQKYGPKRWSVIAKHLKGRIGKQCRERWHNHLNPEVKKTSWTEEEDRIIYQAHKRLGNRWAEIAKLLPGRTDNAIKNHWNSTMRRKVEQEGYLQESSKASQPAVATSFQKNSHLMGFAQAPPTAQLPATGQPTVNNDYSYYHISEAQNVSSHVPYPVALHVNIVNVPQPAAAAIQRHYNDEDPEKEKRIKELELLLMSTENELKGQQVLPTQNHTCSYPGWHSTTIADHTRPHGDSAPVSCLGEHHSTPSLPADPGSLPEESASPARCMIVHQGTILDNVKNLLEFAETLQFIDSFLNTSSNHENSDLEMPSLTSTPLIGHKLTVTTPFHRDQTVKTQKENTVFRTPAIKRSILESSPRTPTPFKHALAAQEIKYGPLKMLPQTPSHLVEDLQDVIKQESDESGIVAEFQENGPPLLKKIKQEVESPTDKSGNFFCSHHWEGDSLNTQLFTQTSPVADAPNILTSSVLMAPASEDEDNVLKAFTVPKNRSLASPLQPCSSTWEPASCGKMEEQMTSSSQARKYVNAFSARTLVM

The target in experiment [12] is Nuclear respiratory factor 1 (Homo sapiens) (UniProt Q16656). Briefly: ATG_NRF1_CIS: Attagene CIS-FACTORIAL HepG2 Assay for human Nuclear Respiratory Factor 1 (NRF1) Orphan Gene (AID 2282987; active means hit-call score of the fitted dose curve at least 0.9, where 1 is the maximum; inactive means score below 0.9). The settings on record: HepG2 NRF1 cis-element reporter, Attagene multiplex; actives raise or lower the signal. In a few lines:
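Transcriptional reporter readout, one component of a 52-endpoint multiplexed HepG2 panel. Exposure 24 h; mRNA detected via RT-PCR and fluorescent capillary electrophoresis; fitting in both directions against DMSO.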

Experiment [13] deals with Glucocorticoid receptor (Homo sapiens) (UniProt P04150). Briefly: ATG_GR_TRANS: Attagene TRANS-FACTORIAL HepG2 Assay for human Glucocorticoid Receptor (GR) (AID 2282978).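 Further: activators score as hits since higher reporter transcript over DMSO is fitted.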 The settings on record: HepG2 Attagene TRANS GR reporter, mRNA transcription. In a few lines: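 Measurement of GAL4-UAS-driven reporter mRNA in human HepG2 liver cells 24 h post-dosing, using RT-PCR with fluorescent labelling and capillary electrophoresis; the transfected constructs report exogenous NR-GAL4 chimera activity, fitted upward against DMSO.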
Chain of Glucocorticoid receptor (Homo sapiens) (P04150 whole entry, looked up, the tested form may be a part): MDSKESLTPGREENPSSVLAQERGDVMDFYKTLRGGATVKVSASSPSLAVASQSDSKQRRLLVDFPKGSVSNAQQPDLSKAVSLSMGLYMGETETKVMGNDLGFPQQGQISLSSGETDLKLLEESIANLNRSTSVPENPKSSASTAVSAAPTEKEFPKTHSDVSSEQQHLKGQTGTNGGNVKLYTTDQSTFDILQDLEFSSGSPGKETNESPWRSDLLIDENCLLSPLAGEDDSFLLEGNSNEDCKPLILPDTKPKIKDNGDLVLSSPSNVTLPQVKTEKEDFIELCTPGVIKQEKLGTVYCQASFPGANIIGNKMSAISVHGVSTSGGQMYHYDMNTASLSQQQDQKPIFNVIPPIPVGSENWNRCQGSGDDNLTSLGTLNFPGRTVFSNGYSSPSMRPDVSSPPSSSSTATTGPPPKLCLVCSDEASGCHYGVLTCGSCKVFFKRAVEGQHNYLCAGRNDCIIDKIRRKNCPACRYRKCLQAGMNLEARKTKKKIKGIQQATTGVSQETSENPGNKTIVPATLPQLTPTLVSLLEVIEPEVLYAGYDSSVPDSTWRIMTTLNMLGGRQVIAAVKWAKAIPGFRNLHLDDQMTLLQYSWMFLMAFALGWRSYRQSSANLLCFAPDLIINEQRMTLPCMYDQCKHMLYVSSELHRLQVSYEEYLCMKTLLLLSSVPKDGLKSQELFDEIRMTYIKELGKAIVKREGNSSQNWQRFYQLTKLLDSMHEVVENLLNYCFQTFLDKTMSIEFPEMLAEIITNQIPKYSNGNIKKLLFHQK

Experiment [14] can be described thus: ATG_GAL4_TRANS: Attagene TRANS-FACTORIAL HepG2 Assay for GAL4 (Internal Marker) (AID 2282976). Conditions: HepG2 Attagene TRANS GAL4 internal marker reporter. In a few lines:
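Liver HepG2 line bearing multiplexed GAL4-UAS reporter constructs; 24 h chemical treatment. Transcripts were quantified as fluorescent fragments on capillary electrophoresis after RT-PCR and HpaI cut, with activity fitted upward from DMSO.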

In experiment [15] the target is Oxysterols receptor LXR-alpha (Homo sapiens) (UniProt Q13133). Briefly: ATG_LXRa_TRANS: Attagene TRANS-FACTORIAL HepG2 Assay for human Liver X Receptor alpha (LXRa) (AID 2282980). The settings on record: HepG2 Attagene TRANS reporter, LXRa transactivation. In a few lines:
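In this multiplexed TRANS system, compounds act on HepG2 cells carrying GAL4-UAS reporter units and a receptor-GAL4 fusion for 24 h. Induced reporter RNA is amplified, fluorescently labelled and sized by capillary electrophoresis, with DMSO as baseline.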

Experiment [16] addresses Oxysterols receptor LXR-beta (Homo sapiens) (UniProt P55055). Briefly: ATG_LXRb_TRANS: Attagene TRANS-FACTORIAL HepG2 Assay for human Liver X Receptor beta (LXRb) (AID 2282981). The settings on record: HepG2 Attagene TRANS GAL4-LXRb reporter, mRNA. An outline of the steps: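 HepG2 cells transiently transfected with GAL4-UAS reporter units for chimeric NR-Gal4 proteins, dosed for 24 h. Reporter transcripts measured by RT-PCR and capillary electrophoresis; gain-of-signal fitting relative to DMSO.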

A short description of experiment [17]: ATG_M_06_TRANS: Attagene TRANS-FACTORIAL HepG2 Assay for M06 Transcription Factor (Internal Marker) (AID 2282983).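 Further: reporter transcript level by RT-PCR then capillary electrophoresis fluorescence.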 The settings on record: HepG2 Attagene TRANS M06 internal marker reporter. In a few lines:
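Internal-marker background readout from a multiplexed TRANS reporter system in HepG2; 24 h dosing; mRNA induction quantified by RT-PCR plus capillary electrophoresis fluorescence; DMSO as negative control and baseline.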

Experiment [18] has as its target Estrogen receptor (Homo sapiens) (UniProt P03372). Briefly: ATG_ERa_TRANS: Attagene TRANS-FACTORIAL HepG2 Assay for human Estrogen Receptor alpha (ERa) (AID 2282970). The settings on record: HepG2 Attagene TRANS ERa GAL4 reporter, mRNA. An outline of the steps:
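Multiplexed cell-based reporter format in HepG2: chimeric ERa-Gal4 protein drives GAL4-UAS reporter transcription. Fluorescent reporter mRNA quantified by capillary electrophoresis 24 hours after dosing; endpoint fitted as signal gain against DMSO.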

Chain of Bile acid receptor (Homo sapiens) (Q96RI1 whole entry, looked up, the tested form may be a part): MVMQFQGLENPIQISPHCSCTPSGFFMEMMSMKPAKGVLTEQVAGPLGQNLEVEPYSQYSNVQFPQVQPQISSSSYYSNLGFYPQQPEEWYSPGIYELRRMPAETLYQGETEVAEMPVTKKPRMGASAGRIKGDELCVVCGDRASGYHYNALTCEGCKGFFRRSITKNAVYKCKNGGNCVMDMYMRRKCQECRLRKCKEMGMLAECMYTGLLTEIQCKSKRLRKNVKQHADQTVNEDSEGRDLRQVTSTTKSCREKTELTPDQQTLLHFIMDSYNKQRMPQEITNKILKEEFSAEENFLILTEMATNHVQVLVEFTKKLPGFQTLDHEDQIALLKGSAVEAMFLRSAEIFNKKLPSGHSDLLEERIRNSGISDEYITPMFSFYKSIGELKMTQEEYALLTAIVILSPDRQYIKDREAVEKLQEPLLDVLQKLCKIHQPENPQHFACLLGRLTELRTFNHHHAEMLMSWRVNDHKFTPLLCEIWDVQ
Chain of Hepatocyte nuclear factor 4-alpha (Homo sapiens) (P41235 whole entry, looked up, the tested form may be a part): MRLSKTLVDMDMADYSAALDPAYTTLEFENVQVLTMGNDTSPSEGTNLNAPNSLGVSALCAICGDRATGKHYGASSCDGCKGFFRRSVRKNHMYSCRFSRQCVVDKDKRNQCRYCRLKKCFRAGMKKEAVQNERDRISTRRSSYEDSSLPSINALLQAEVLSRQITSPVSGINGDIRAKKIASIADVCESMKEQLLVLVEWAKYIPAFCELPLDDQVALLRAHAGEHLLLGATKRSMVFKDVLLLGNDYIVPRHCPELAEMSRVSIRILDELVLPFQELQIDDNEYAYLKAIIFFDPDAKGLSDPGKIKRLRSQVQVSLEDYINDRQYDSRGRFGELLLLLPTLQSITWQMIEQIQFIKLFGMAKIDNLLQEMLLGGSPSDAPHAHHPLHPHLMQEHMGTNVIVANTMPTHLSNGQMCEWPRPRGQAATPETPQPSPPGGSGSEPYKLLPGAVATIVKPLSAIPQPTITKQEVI
Chain of X-box-binding protein 1 (Homo sapiens) (P17861 whole entry, looked up): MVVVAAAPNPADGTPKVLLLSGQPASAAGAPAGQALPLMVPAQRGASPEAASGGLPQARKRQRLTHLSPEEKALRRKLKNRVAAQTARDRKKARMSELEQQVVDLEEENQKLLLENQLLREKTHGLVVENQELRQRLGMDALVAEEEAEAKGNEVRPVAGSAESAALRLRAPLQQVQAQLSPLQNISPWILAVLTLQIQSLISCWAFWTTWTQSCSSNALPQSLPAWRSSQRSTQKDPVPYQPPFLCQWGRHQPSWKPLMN
Chain of Oxysterols receptor LXR-alpha (Homo sapiens) (Q13133 whole entry, looked up, the tested form may be a part): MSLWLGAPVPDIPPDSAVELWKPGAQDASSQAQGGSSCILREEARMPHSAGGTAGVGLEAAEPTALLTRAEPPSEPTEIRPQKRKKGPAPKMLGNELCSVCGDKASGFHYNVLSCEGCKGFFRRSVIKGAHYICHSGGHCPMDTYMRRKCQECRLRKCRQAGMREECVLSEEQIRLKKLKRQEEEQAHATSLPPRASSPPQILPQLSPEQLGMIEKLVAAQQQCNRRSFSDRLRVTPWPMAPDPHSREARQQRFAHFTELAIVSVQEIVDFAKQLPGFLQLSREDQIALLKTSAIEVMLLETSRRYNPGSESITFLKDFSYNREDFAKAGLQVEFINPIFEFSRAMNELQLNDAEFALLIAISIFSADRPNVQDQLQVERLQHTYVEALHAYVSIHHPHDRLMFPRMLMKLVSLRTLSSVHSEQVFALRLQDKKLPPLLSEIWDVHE
Chain of Nuclear receptor subfamily 1 group I member 3 (Homo sapiens) (Q14994 whole entry, looked up, the tested form may be a part): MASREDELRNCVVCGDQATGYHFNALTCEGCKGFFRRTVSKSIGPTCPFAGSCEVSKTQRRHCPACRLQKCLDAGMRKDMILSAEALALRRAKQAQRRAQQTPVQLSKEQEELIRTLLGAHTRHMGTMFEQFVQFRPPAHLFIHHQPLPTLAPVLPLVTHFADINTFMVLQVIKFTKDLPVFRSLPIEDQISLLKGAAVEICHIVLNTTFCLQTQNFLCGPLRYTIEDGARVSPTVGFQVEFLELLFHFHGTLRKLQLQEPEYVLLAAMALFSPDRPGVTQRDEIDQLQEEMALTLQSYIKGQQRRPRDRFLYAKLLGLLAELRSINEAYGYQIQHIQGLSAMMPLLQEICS
Chain of Nuclear respiratory factor 1 (Homo sapiens) (Q16656 whole entry, looked up): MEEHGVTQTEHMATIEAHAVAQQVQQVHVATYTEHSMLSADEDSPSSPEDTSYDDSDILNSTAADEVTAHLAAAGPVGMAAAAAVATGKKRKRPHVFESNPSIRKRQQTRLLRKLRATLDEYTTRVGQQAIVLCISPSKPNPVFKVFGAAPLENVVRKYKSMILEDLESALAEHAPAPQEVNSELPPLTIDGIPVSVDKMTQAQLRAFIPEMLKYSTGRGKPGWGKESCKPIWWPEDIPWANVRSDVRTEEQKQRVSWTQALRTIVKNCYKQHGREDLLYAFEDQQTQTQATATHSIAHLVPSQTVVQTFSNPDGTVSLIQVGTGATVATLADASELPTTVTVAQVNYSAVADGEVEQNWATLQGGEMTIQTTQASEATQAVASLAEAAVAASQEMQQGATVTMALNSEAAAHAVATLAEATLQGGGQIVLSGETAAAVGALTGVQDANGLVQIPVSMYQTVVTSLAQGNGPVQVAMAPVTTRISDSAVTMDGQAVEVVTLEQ
Chain of Oxysterols receptor LXR-beta (Homo sapiens) (P55055 whole entry, looked up, the tested form may be a part): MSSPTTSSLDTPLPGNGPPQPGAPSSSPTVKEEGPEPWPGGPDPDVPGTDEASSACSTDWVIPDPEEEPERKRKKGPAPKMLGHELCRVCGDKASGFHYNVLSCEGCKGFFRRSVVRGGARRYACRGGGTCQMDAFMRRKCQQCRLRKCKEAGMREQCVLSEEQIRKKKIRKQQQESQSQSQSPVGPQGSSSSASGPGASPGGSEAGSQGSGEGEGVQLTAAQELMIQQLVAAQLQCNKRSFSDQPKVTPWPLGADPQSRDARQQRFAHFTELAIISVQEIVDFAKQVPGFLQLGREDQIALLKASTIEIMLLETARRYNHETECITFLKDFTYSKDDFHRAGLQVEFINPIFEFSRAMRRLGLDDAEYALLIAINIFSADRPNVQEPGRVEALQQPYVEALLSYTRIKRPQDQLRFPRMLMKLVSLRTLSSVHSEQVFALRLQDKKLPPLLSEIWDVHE
Chain of Nuclear receptor subfamily 4 group A member 2 (Homo sapiens) (P43354 whole entry, looked up, the tested form may be a part): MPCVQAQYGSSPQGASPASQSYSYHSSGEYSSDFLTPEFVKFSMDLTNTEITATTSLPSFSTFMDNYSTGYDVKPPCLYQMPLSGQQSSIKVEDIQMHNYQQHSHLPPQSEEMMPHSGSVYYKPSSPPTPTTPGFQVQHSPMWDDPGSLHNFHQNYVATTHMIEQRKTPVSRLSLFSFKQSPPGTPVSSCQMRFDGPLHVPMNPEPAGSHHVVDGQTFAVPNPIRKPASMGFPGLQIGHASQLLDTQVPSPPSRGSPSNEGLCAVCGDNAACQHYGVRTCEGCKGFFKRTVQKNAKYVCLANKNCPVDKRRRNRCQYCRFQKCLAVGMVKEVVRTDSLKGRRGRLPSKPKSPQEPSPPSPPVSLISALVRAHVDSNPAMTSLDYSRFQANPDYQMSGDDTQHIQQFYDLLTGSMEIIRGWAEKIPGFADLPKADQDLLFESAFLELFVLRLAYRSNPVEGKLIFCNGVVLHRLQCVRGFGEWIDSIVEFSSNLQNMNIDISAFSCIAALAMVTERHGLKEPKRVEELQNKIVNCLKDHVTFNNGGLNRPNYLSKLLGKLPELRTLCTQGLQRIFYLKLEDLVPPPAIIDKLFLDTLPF

With `CCCCCc1ccco1`, the call in experiment [1], in experiment [2], in [3], in experiment [4], in experiment [5] and in experiment [6] was inactive. Further, the outcome in experiment [7], in experiment [8], in experiment [9], in [10], in experiment [11] and in experiment [12] was inactive.

On to `Cc1ccc2c(c1)C(=O)OC2=O`, for which the compound was called inactive in experiment [1], in experiment [2], in experiment [3], in [4], in experiment [5] and in [6]. The compound was called inactive in [13], in experiment [8], in experiment [9], in experiment [11] and in experiment [12].

With `CCOCCOCCOCC`, the result in [1], in experiment [2], in [3], in experiment [4], in experiment [5] and in [6] was inactive. Besides, the compound was called inactive in experiment [14], in [13], in experiment [8], in experiment [9], in experiment [10] and in [11]. In addition, in [12], the compound was classed as inactive.

For the compound `CC(=O)O[C@H]1C[C@@H]2CC[C@@]1(C)C2(C)C`, the outcome in experiment [1], in [2], in experiment [3], in [4], in [5] and in experiment [14] was inactive. Further, the compound was called inactive in experiment [13], in [7], in experiment [15], in [16], in [17] and in [9]. Moreover, the call in experiment [11] and in [12] was inactive.

Take `CN(c1nccc(=O)[nH]1)C1CCN(c2nc3ccccc3n2Cc2ccc(F)cc2)CC1`: the compound was called inactive in experiment [1], in experiment [2], in [18], in [5], in experiment [14] and in [15]. Besides, the result in experiment [16], in experiment [17], in experiment [9], in experiment [10], in experiment [11] and in [12] was inactive. Further, the AC50 in [3] is 9.35 µM (active).

On to `CC(=O)C1(C)CC2=C(CCCC2(C)C)CC1C` (centres undefined), for which the AC50 in experiment [1] is 148 µM (active). The outcome in experiment [2], in experiment [3], in experiment [4], in experiment [6], in experiment [14] and in [13] was inactive. Moreover, the call in experiment [15], in experiment [16], in experiment [11] and in experiment [12] was inactive.

For the compound `CCCCCCCCCCCCCCCC(=O)OC/C=C(C)/C=C/C=C(C)/C=C/C1=C(C)CCCC1(C)C`, the call in experiment [1], in experiment [2], in [4], in [14], in experiment [7] and in experiment [15] was inactive. The compound was classed as inactive in experiment [16], in [9], in experiment [11] and in experiment [12]. In addition, in [3], the AC50 is 2.37 µM (active).

`CCCCCCCCc1ccc(S(=O)(=O)O)cc1`: the compound was called inactive in experiment [1], in [2], in [3], in experiment [4], in experiment [5] and in [14]. Moreover, the result in experiment [13], in experiment [7], in experiment [9] and in [10] was inactive. The values for the AC50 in experiment [11] and in experiment [12] were 166 µM (active) and 146 µM (active), respectively.

For the compound `Brc1ccc(Br)c(Br)c1`, the call in experiment [1], in experiment [2], in [3], in experiment [18], in [5] and in experiment [6] was inactive. The compound was called inactive in experiment [9] and in [12].

In the case of `CC=Cc1ccc(OCC)c(O)c1`, the compound was called inactive in [1], in experiment [2], in experiment [3], in [4], in [13] and in experiment [15]. In addition, the result in experiment [8], in experiment [17], in experiment [9], in experiment [10], in experiment [11] and in experiment [12] was inactive.

Consider `CCCC(=O)OC(C)(C)Cc1ccccc1`, for which the outcome in experiment [1], in experiment [2], in [3], in [4], in [5] and in experiment [14] was inactive. The compound was called inactive in [13], in [8], in [9], in experiment [10], in [11] and in [12].

The term AC50 denotes the midpoint of the concentration-response curve, whichever way the signal moves.
